Screens from PubChem.
aDG glyco up: alpha-DG glycosylation activation; Pro5-aDG cells, alpha-DG glycosylation AlphaScreen (IIH6); 0% Pro5, 100% B10-LARGE cell signal; activation, % at 10 µM; hit rate 0.22% among 360,000;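 active = activation of at least 8% versus controls, or a plate z-score of at least 8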;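 also: Pro5 are CHO cells carrying HIG-tagged alpha-DG that lacks glycosylation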
Mot1-301 SUMO: SUMOylation pathway inhibition by Mot1-301 growth rescue; hit rate 1% among 320,000; growth rescue, % at 18.8 µM; S. cerevisiae Mot1-301 growth rescue, ATP luminescence, 38.5C; percent above DMSO median, 100 means doubled; AID 2716;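 active = every valid replicate shows activation above 250% relative to neutral control wells; inactive = the rest, any valid replicate at or below 250%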;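 also: OY570 slx delta 5 strain wells were the positive control but not used for scaling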
AI-2 QS modul: modulators of Vibrio harveyi AI-2 quorum sensing system; Vibrio harveyi JMH597 AI-2 luminescence/OD600 ratio, 9 h; stronger effect = lower value; strain lacks LuxN and CqsS sensors; 0 = neutral-control median; activity change, % at 7.5 µM; hit rate 0.4% among 300,000; in the data active = activity change below about -75%, passing the limit was not always enough; inconclusive = no clear call, values can overlap the other calls;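 also: luminescence divided by OD600 gain over 9 h not by final OD600 alone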
Bfl-1 A1 inh: inhibitors of the anti-apoptotic protein A1, read as caspase activation. MEF A1-2A-BIM cells, Caspase-Glo 3/7 luminescence, 3 h; percent of clofoctol response, vehicle zero. hit rate 0.066% among 330,000. caspase activation, % (no concentration beside the values);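 active = over half of replicate activation scores above 10%, or exactly half above 10 with the replicate mean above 10; inconclusive = replicate mean below 10 yet half the replicates above 10; inactive = over half of replicates below 10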
ARNT TACC3 PPI: disrupts binding between human ARNT and TACC3. AID 623870. Q9Y6A5. AlphaScreen His-ARNT PAS-B/GST-TACC3 binding, luminescence; TACC3 fragment carries E629A point mutation. inhibition, % at 9.99 µM. hit rate 0.66% among 390,000;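 active = mean inhibition of replicates at least 50% and at least half of replicates each reaching 50%; inconclusive = half or more replicates reach 50% but mean below 50%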;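 also: 0% = complete ARNT plus TACC3 wells and 100% = ARNT alone without TACC3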
JMH597 growth: retest Vibrio harveyi JMH597 growth inhibition; OD600 absorbance, 9 h; lacks LuxN and CqsS sensors; shares compounds with AI-2 QS modul; AID 2726; hit rate 1% among 750; growth inhibition, % at 7.5 µM;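 active = every replicate shows growth inhibition above 50%; inconclusive = at least half, but not all, replicates pass that cutoff; inactive = fewer than half of replicates pass it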
BB721 lum counter: retest counter-screen: BB721 constitutive quorum sensing luminescence decrease | shares compounds with AI-2 QS modul | inhibition, % at 7.5 µM | Vibrio harveyi BB721 luminescence, 9 h | hit rate 95% among 750;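 active = inhibition above about 80% in every replicate, not just on average, limit read from the data; inconclusive = at least half of replicates past the limit, but not all; inactive = fewer than half of replicates past the limit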
BB721 growth: retest: inhibitors of Vibrio harveyi BB721 growth. growth inhibition, % at 7.5 µM. OD600 absorbance, 9 h. AID 2728. hit rate 3% among 750. shares compounds with AI-2 QS modul;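 active = every replicate shows growth inhibition above 50%; inconclusive = at least half but not all replicates above 50% inhibition; inactive = under half of replicates above 50% inhibition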
JMH597 AI-2 mod: Vibrio harveyi AI-2 signaling luminescence modulation – JMH597 strain, confirmation; Vibrio harveyi JMH597 AI-2 quorum sensing luminescence, 9 h; luxN and CqsS knockout, AI-2 only; inhibition, % at 7.5 µM; hit rate 97% among 750; shares compounds with AI-2 QS modul;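 active = every replicate shows more than 75% inhibition of signal versus neutral control wells; inconclusive = half to three quarters of replicates exceed 75% inhibition; inactive = fewer than half of replicates exceed 75% inhibition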
Numbers without * were called inactive; ? = inconclusive; nt = not tested or not shown. In the library only some 1.8% were active in any assay of this set; here they are far more common.

SMILES	aDG glyco up	Mot1-301 SUMO	AI-2 QS modul	Bfl-1 A1 inh	ARNT TACC3 PPI	JMH597 growth	BB721 lum counter	BB721 growth	JMH597 AI-2 mod
Cc1cc(C(=O)NNC(=O)c2ccc(S(=O)(=O)N(C)C)cc2)c(C)o1	0	-13	-84*	1	-2	12	88*	12	93*
CO[C@@H]1CN(C)C(=O)c2ccc(NC(=O)C3CCC3)cc2OC[C@H](C)N(Cc2cccnc2)C[C@H]1C	nt	nt	nt	nt	-2	nt	nt	nt	nt
CC1(C)C(=O)Nc2ccccc2N1C(=O)COC(=O)CSc1ccc(F)cc1	0	0	nt	0	-9	nt	nt	nt	nt
O=C1N2CCCCC1(c1ccccc1)CCCC2	0	nt	nt	nt	nt	nt	nt	nt	nt
CC(C)C(=O)OCc1cn(-c2ccc(Cl)c(Cl)c2)nn1	0	13	-82*	-1	1	2	95*	-11	96*
Clc1ccc(-c2nnc(CCc3ccccc3)o2)c(Cl)c1	0	-12	-90*	0	-9	19	97*	22	98*
COc1cccc(/C=C/C(=O)NCc2ccc3c(c2)OCO3)c1	0	30	-86*	0	-2	1	95*	1	96*
C=CCSc1nnc(-c2cc3c(C(F)(F)F)nn(C)c3s2)n1C	0	59	17	0	-1	nt	nt	nt	nt
COc1ccccc1OCC(=O)Nc1ccc(O)cc1C(=O)O	0	-10	8	1	7	nt	nt	nt	nt
CCn1c(SCc2ccccc2)nnc1-c1ccc(S(=O)(=O)N2CCCCC2)cc1	0	97	?	0	-1	42	89*	59	94*
c1ccc2nc(N3CCCC3)c(N3CCCCC3)nc2c1	0	nt	nt	nt	-11	nt	nt	nt	nt
Cc1cc(O)ccc1N/C=C1\CCCC1=O	0	4	13	0	nt	nt	nt	nt	nt
COc1ccc(/C=C(/C(=O)c2ccc(Cl)cc2Cl)n2cncn2)cc1	0	nt	31	0	nt	nt	nt	nt	nt
COc1ccc(/C=N/NC(=O)c2cc(-c3ccccc3)nc3ccccc23)c(OC)c1	0	342	8	-2	-14	nt	nt	nt	nt
CC(C)(C)c1ccc(OCC(=O)NCc2ccco2)cc1	0	8	?	1	-4	24	88*	10	94*
Cc1ccc(O)c(NC(=O)CSc2ccc(Cl)cc2)c1	1	-16	-87*	1	18	12	93*	5	95*
O=C(NCc1ccc2c(c1)OCO2)Nc1ccc2nsnc2c1	0	1	-85*	0	2	79*	97*	3	99*
N=c1c(C(=O)NC2CCCC2)cc2c(=O)n3ccccc3nc2n1CCN1CCOCC1	0	38	6	1	-3	nt	nt	nt	nt
Cc1ccc(NC(=O)C(=O)c2ccc(C)cc2)cc1	0	240	-93*	-4	-1	3	97*	19	97*
N/C(=N\OC(=O)CC1CCCCC1)c1cccc(Br)c1	0	-2	-80*	-2	-2	22	96*	28	96*
CCC1(c2ccccc2)NC(=O)N(CC(=O)NCc2ccc(C)cc2)C1=O (stereo not given)	0	9	-91*	-1	-4	-13	94*	-31	97*
Cc1ccc(S(=O)(=O)Nc2csc(C)c2C(=O)O)cc1	nt	2	23	0	nt	nt	nt	nt	nt
CCOc1cccc(CN2CCN(CCc3ccccc3)C(CCO)C2)c1O (stereo not given)	0	-3	31	0	0	nt	nt	nt	nt
O=C(Nc1ccc(Nc2ccccc2)cc1)c1ccc(Cl)cc1[N+](=O)[O-]	0	15	-86*	0	nt	52	?	21	91*
COc1cc(C[C@@H](C)[C@@H](C)Cc2ccc(O)c(OC)c2)ccc1O	0	20	nt	0	41	nt	nt	nt	nt
SMILES	aDG glyco up	Mot1-301 SUMO	AI-2 QS modul	Bfl-1 A1 inh	ARNT TACC3 PPI	JMH597 growth	BB721 lum counter	BB721 growth	JMH597 AI-2 mod
O=C(NCCOc1ccccc1)c1cccc(S(=O)(=O)NCc2ccccc2)c1	0	104	-97*	?	-1	?	99*	9	99*
NS(=O)(=O)c1ccc(NC(=O)CN2C(=O)c3ccccc3C2=O)cc1	0	-2	-84*	1	-5	24	93*	12	96*
OCCNc1nc(Nc2ccccc2OC(F)(F)F)nc(N2CCCC2)n1	0	-3	7	1	2	nt	nt	nt	nt
COc1ccc(OCC(=O)Nc2ccc(S(=O)(=O)Nc3cc(C)on3)cc2)cc1	0	-6	-84*	0	0	-9	91*	20	92*
COc1ccc2c(c1)OC[C@H]1[C@H]2N2C(=O)CNC(=O)[C@@]2(C)[C@H]1c1ccccc1	nt	-3	nt	0	nt	nt	nt	nt	nt
COc1cccc(/C=N/Nc2nccnc2Cl)c1O	2	nt	?	nt	nt	nt	nt	nt	nt
CCOC(=O)c1ccc(NC(=S)N2CCC(C(N)=O)CC2)cc1	0	-4	-1	1	-17	nt	nt	nt	nt
COc1cccc(OCc2cc(C(=O)NCc3ccc4c(c3)OCO4)no2)c1	0	-7	?	0	-5	56	92*	?	96*
O=C(COC(=O)c1ccc(Br)o1)Nc1nc2ccccc2s1	0	37	?	-1	1	16	93*	24	95*
Cc1ncoc1C(=O)Nc1ccc(Oc2ccccc2)cc1	0	-3	-96*	-3	7	15	99*	6	99*
Cc1ccc2nc(NC(=O)COC(=O)c3ccco3)sc2c1	0	0	-92*	-3	-3	-19	98*	-40	99*
CCC1(c2ccccc2)NC(=O)N(CC(=O)Nc2ccc(OC)nc2)C1=O (stereo not given)	0	-11	-88*	1	2	2	90*	0	94*
COC(=O)CSc1nnc(COc2cccc3ccccc23)o1	0	22	-83*	0	-3	-3	92*	-18	93*
CC12CCC(=O)N1C(C(=O)Nc1ccc(SC(F)F)cc1)CS2 (stereo not given)	0	1	-94*	1	-1	24	95*	17	96*
O=C(N/N=C/c1ccc[nH]1)c1ccccc1OCc1ccc(F)cc1	0	69	19	1	-5	nt	nt	nt	nt
